# PubChem BioAssay AID430 (Sanford-Burnham Center for Chemical Genomics, 2006)
# Among all 63,000 compounds or so, about 1,100 (1.7%) were called active. Shown is part of a subset that was picked to be rich in actives. Entries with a potency or affinity are not part of this list. Unmarked numbers belong to inactive results. No stated cut-off is given here; in the data, active means cytotoxicity above about 50%; inactive means the rest.
# Experiment: cytotoxicity in HPDE-C7 cells, cell-based, fluorescence, HTS (AID 430);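 further: cells exposed to compound for 48 hours before viability readout; 0% = vehicle and 100% = reference cytotoxic drug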
# Details: HPDE-C7 pancreatic duct cells viability, at 10 µM, stronger effect = higher value
row,Compound,cytotoxicity
1,Cc1cc(=O)oc2cc(OCC3CC(c4ccc(N(C)C)cc4)=NO3)ccc12 (stereo unspecified),-19%
2,COc1ccc(C(=O)n2cnc(N)n2)cc1,2.7%
3,Cn1c(=O)cc(SCC(=O)NCc2ccco2)c2ccccc21,-4.4%
4,CCCn1c(NC(=O)C2CCN(S(=O)(=O)c3cccs3)CC2)nc2ccccc21,8%
5,CCOC(=O)CSC1=C(C#N)C(c2ccc(Cl)cc2)CC(=O)N1 (stereo unspecified),-16%
6,CCN(CC)C(=O)CSC1=C(C#N)C(c2ccco2)C(C(=O)OCCOC)=C(C)N1 (stereo unspecified),-11%
7,CSCc1nnc(NC(=O)c2ccc(S(=O)(=O)N(CC(C)C)CC(C)C)cc2)o1,62.4% (active)
8,Cc1ccc(CC2SC(=O)NC2=O)cc1Cl (stereo unspecified),-2.2%
9,Cc1cc(OCCCCCNCCO)ccc1Cl,18.7%
10,COc1ccc(Cc2nc(-c3ccc(NC(=O)c4cccnc4)cc3)no2)cc1,27.4%
11,COc1cccc(C(=O)Nc2nnc(-c3cccs3)o2)c1,22%
12,COC(=O)c1ccc(COC(=O)c2ccc(-n3cnnn3)cc2)o1,-1.9%
13,Cn1cccc1Cc1nnc(SCC(=O)NCC2CCCO2)n1-c1ccc(F)cc1 (stereo unspecified),0.9%
14,CCOC(=O)Nc1cccc(Nc2ccccc2)c1,4.6%
15,CCn1ncc(C2=NOC(C(=O)Nc3c(C)nn(Cc4ccc(F)cc4)c3C)C2)c1C (stereo unspecified),25.1%
16,Nc1ccccc1-c1nnc(SCc2ccccc2F)[nH]c1=O,3.6%
17,Nn1c(Nc2ccccc2)nc2sc3c(c2c1=O)CCC3,57.6% (active)
18,O=C(Cc1ccc(Cl)cc1)Nc1ccccc1CO,-8.9%
19,COc1ccc(OC)c(Nc2cc(-c3ccccc3)nc(N)n2)c1,68.5% (active)
20,Cc1nc2sc3c(c2c2nnc(SCC(=O)NCc4ccco4)n12)CCCC3,-3.2%
21,O=C(Nc1nnc(-c2ccccc2Cl)o1)c1ccc(S(=O)(=O)N2CCCCCC2)cc1,53.6% (active)
22,Cc1noc(C(=O)N2CCN(c3ccc(F)cc3)CC2)c1Cl,-11.2%
23,Cc1ccc(S(=O)(=O)NCc2ccncc2)cc1,3.6%
24,Cc1ccccc1CSc1ncc(C#N)c(N)n1,-10.1%

row,Compound,cytotoxicity
1,Cn1c(SC2=CS(=O)(=O)c3ccccc32)nc2ccccc21,49.6%
2,O=C(NCCN1CCc2ccccc2C1)Nc1ccc(F)cc1,-10.7%
3,Cc1nc(N2CCC(C)CC2)c2c(C)c(C(=O)O)sc2n1,-38.1%
4,CCC(C)(C)n1nnnc1C(c1cc2cc(OC)c(OC)cc2[nH]c1=O)N1CCc2ccccc21 (stereo unspecified),11.4%
5,CCOC(=O)N1CCC(NCCNC(=O)c2cccs2)CC1,-6.4%
6,CCn1cc(SCC(=O)NCc2ccc3c(c2)OCO3)c2ccccc21,4.6%
7,CC(C)(C)C1CCc2c(sc(NC(=O)c3cc(C4CC4)on3)c2C#N)C1 (stereo unspecified),30.3%
8,CCOc1ccccc1N1CC(O)=C(c2nc3ccccc3s2)C1=N,65.2% (active)
9,Cc1csc2ncc(C(=O)Nc3ccc4c(c3)OCCO4)c(=O)n12,-20.4%
10,Cc1ccc(CNC(=O)CN2CCN(Cc3ccc(C)cc3)C2=O)cc1,-20.9%
11,O=c1[nH]c2ccccc2cc1-c1noc(-c2cccnc2)n1,6.4%
12,COc1cccc(-n2c(CNC(=O)OC(C)(C)C)n[nH]c2=S)c1,2.9%
13,Cc1onc(-c2ccccc2Cl)c1C(=O)NCc1nc(-c2ccccc2)no1,-4.2%
14,Cc1cc(C)c2[nH]c(=O)c(C(c3nnnn3C3CCCC3)N3CCOCC3)cc2c1 (stereo unspecified),-7.3%
15,CCOc1ccccc1C1C2C(=O)N(c3ccccc3)C(=O)C2ON1c1ccccc1 (stereo unspecified),-2.8%
16,O=c1c2ccccc2[nH]c(=S)n1CCN1CCN(Cc2ccccc2)CC1,-3.8%
17,O=C1COc2ccc3ccccc3c2CN1,-6.8%
18,Cc1ccc2[nH]c3c(c2c1)CCc1cn[nH]c1-3,43.6%
19,COc1ccc(C2C=C(c3ccccc3)Nc3nnnn32)cc1 (stereo unspecified),-3.3%
20,Cc1ccc2nc3c(cc2c1)CN(Cc1ccco1)C(=NCC1CCCO1)S3 (stereo unspecified),-19.9%
21,Cc1ccc(NC(=O)CN(C)S(=O)(=O)c2cccc3cccnc23)cc1,0.4%
22,CCC(C)Oc1cccc(OCCCCN2C(=O)NC(C)(C)C2=O)c1 (stereo unspecified),8.5%
23,COC(=O)CSC1=C(C#N)C(c2ccc(F)cc2)CC(=O)N1 (stereo unspecified),10.1%
24,Cc1c(C(=O)NCCC2=CCCCC2)oc2ccc(S(=O)(=O)N3CCC4(CC3)OCCO4)cc12,35.3%

row,Compound,cytotoxicity
1,C=C(c1ccc(O)cc1)c1ccc(O)cc1,-12.8%
2,COc1cc(NCCCC(C)N)c2ncccc2c1 (stereo unspecified),-12.1%
3,CCOC(=O)c1ccc(NC(=O)C23CCC(C)(C(=O)O2)C3(C)C)cc1 (stereo unspecified),-7.6%
4,CCC(c1nnnn1C(C)(C)C)N(CCOC)Cc1cc2cccc(C)c2n2nnnc12 (stereo unspecified),5.7%
5,CC(=O)N1CCN(S(=O)(=O)c2ccc(C)cc2)C1C(C)C (stereo unspecified),11%
6,COC(=O)c1cccc(S(=O)(=O)N(Cc2ccco2)Cc2cc3ccc(OC)cc3[nH]c2=O)c1,-2.3%
7,CCc1cc2c(=O)c(-c3nc4ccccc4[nH]3)coc2cc1OC(=O)N1CCOCC1,-31.2%
8,Cc1ccc(NS(=O)(=O)c2ccc(OCC(=O)NCc3ccco3)cc2)cc1,6.8%
9,N#CC1=C(N)Oc2cc(N)ccc2C1C1CCCCC1 (stereo unspecified),22.2%
10,COc1cc2nc(SCC(=O)NCCc3ccccc3)n(Cc3ccco3)c(=O)c2cc1OC,-3.3%
11,CCCCCCNC(=O)C(C#N)c1nc2ccccc2nc1N1CCOCC1 (stereo unspecified),20.3%
12,O=C(Nc1cccc(NC(=O)N2CCN(c3ccccc3)CC2)c1)N1CCN(c2ccccc2)CC1,56.3% (active)
13,CCCc1nc2ccccc2c(C(=O)OC2CCOC2=O)c1CC (stereo unspecified),-7.5%
14,COc1cc(C(=S)N2CCCC2)cc(Cl)c1O,-4%
15,CC(C)c1nnc(NC(=O)CCC(=O)Nc2ccc(F)cc2)s1,6.6%
16,CS(=O)(=O)c1ncc(Cl)c(C(=O)Nc2ccc(N3CCOCC3)cc2)n1,72.4% (active)
17,COc1ccccc1NC(=O)N(Cc1ccco1)Cc1cc2ccc(C)c(C)c2[nH]c1=O,72.8% (active)
18,O=S(=O)(c1ccccc1)N1CCN(Cc2ccccc2C(F)(F)F)CC1,-2.9%
19,Cc1nc(SCc2cccc(F)c2)[nH]c(=O)c1C#N,-9.7%
20,Cc1noc(C)c1CSCC(=O)OCC(=O)Nc1sccc1C#N,6.1%
21,COc1cccc(CN(Cc2cccnc2)S(=O)(=O)c2ccc(-n3cnnn3)c(C)c2)c1OC,-18%
22,CC(=O)Nc1c2c3c(cccc3n(C)c1=O)C(=O)c1ccccc1-2,-6.7%
23,COc1ccc(C(=O)Oc2c(CN3CCOCC3)cc(Cl)c3cccnc23)cc1OC,7.4%
24,COC(=O)c1cc(=O)n(Cc2ccco2)c(=Nc2ccc(F)c(Cl)c2)s1,82.7% (active)

row,Compound,cytotoxicity
1,O=C(O)CCC(=O)Nc1ccc(C(=O)OC2CCCCC2)cc1,-4.7%
2,CCSC1=C(C#N)C(c2ccc(C)s2)CC(=O)N1 (stereo unspecified),-7.1%
3,O=C(Cn1cnc2ccccc2c1=O)NCc1ccco1,-1%
4,CCCC(=O)n1nc(-c2ccc(OC)cc2)nc1N,11.5%
5,CCN(CC)C(=O)CSC1=Nc2ccccc2C2=NC(Cc3c[nH]c4ccccc34)C(=O)N12 (stereo unspecified),-6.1%
6,O=C(Nc1ccc(-c2noc(CCc3ccccc3)n2)cc1)c1ccco1,6.6%
7,COc1ccc(C2NC(=O)c3n[nH]c(C)c32)c(OC)c1 (stereo unspecified),4.3%
8,COc1ccc(N2CCN(Cc3cc(=O)oc4ccc(Cl)cc34)CC2)cc1,-1.8%
9,Cc1ccc2cc(CN(Cc3cccs3)C(=O)c3ccco3)c3nnnn3c2c1C,22.1%
10,COc1cc2c3c(c1)C1(C(=O)N3C(C)(C)C=C2C)C(C#N)=C(N)Oc2cc(O)ccc21 (stereo unspecified),-9.2%
11,CCOC(=O)C1=C(CSc2nc(-c3ccncc3)ccc2C#N)OC(N)=C(C#N)C1c1cccnc1 (stereo unspecified),4%
12,CC12CC(NC(=O)N1c1cccc(C(=O)NCc3ccc4c(c3)OCO4)c1)c1cc(Cl)ccc1O2 (stereo unspecified),27.3%
13,COc1ccc(-c2nnc(NC(=O)c3ccc(S(=O)(=O)N4CCCc5ccccc54)cc3)o2)cc1,53.1% (active)
14,O=C(Nc1cccc(Cl)c1)N1CCN(Cc2ccccc2)CC1,17.3%
15,CCOC(=O)c1[nH]c(C)c(C(=O)N2CCN(c3cccc(Cl)c3)CC2)c1C,13.5%
16,COc1cc(NS(=O)(=O)c2ccc(OC)c(C)c2C)c(OC)cc1Cl,60.7% (active)
17,CC1CCCCN1C(=O)c1cnn2c(C(F)(F)F)cc(-c3ccco3)nc12 (stereo unspecified),-7.7%
18,COc1ccc(C2(O)CCN(Cc3nnnn3Cc3ccc(C)cc3)CC2)cc1,-4.4%
19,CCc1oc2ccccc2c1C(=O)CCN1CCCCC1,-17.7%
20,Nc1nnc2c(n1)CCCC2,2.7%
21,COc1ccc(-c2nnc3ccc(SCC(=O)N4CCN(c5ccccc5)CC4)nn23)cc1,-6.6%
22,Cc1ccc2oc(=O)cc(CN3CCC(C)CC3)c2c1,0.7%
23,O=C(Nc1nc(-c2cccs2)c(-c2ccccc2)s1)c1ccco1,53.7% (active)
24,CCc1cccc(NC(=O)Cn2cccc2)c1,2.1%
